About 83,000 compounds went through this panel and 20% of them were active in at least one assay; those are over-represented in the sample as a whole.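 48-hour exposure, single concentration, 96-well plates; percent growth endpoint where 0 means no net growth. Active: below 10.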 Unmarked numbers belong to inactive results. Calls of active or inactive are those of the source.

What all share (experiment): NCI-60 one-dose screen, 48 h (100 = growth as untreated, 0 = no growth, -100 = all killed)
Settings in all cases: 10 µM unless noted

The subject of assay [1] is NCI-H23 lung.
The subject of assay [2] is NCI-H226 lung.
Assay [3] relates to NCI-H322M lung.
Assay [4] relates to HOP-62 NSCLC.
Assay [5] relates to NCI-H460 lung.
The subject of assay [6] is HOP-92 NSCLC.
Assay [7] concerns NCI-H522 lung.
In assay [8] the test system is A549/ATCC NSCLC.
Assay [9] deals with 786-0 renal.
The subject of assay [10] is COLO 205 colon.
Assay [11] has as its system DU-145 prostate.
The subject of assay [12] is K-562 leukemia.
In assay [13] the test system is MALME-3M melanoma.
Assay [14] relates to MDA-MB-231 breast.
The test system of assay [15] is RXF 393 renal.
Assay [16] has as its system SF-268 CNS.
Assay [17] has as its system SF-295 CNS.
The test system of assay [18] is SF-539 CNS.
Assay [19] relates to UACC-257 melanoma.
Assay [20] relates to M14 melanoma.

Turning to `C/C(=N\N=C\c1cc([N+](=O)[O-])ccc1Cl)c1ccc2c(c1)Nc1ccccc1S2`, the growth in assay [1] is 54.7%; in assay [2], 53%; in assay [3], 37.3%; in assay [4], 15.7%; in [5], 9.18% (active); in assay [6], 54.1%. The growth in assay [7] is 60.3%; in assay [8], 29.3%; in assay [9], 21.1%; in assay [10], 61.3%; in assay [11], 84.2%; in [12] it was 57.1%. Further, the growth was 74.2% in assay [13]; 49.9% in [14]; 62.8% in assay [15]; 80.4% in assay [16]; -28% (active) in assay [17]; 58.1% in assay [18]. The growth was 81.5% in [19] and 88.2% in assay [20].
In the case of `C=C1CCC2C3(C)COC(c4ccc(F)cc4)OC3CCC2(C)C1CC(O)C1=CCOC1=O` (stereo not given), the growth is 51.2% in [1]; 58% in assay [2]; 82.1% in assay [3]; 81.7% in assay [4]; 93.8% in assay [5]; 45.9% in assay [6]. In addition, the growth was -28.2% (active) in [7]; 59.6% in assay [8]; 19.4% in assay [9]; 22.8% in assay [10]; 59.3% in [11]; 15.2% in assay [12]. Besides, the growth is 63.2% in [13]; 53.5% in [14]; 35.7% in [15]; 103% in assay [16]; 64.7% in assay [17]; 56.3% in [18]. For the same molecule, the growth in assay [19] was 57.9%; in [20], 24.7%.
Consider `Cn1cc(NC(=O)c2cc(NC(=O)c3ccc(/C=C/c4ccccc4)cc3)cn2C)cc1C(=O)NCCCN1CCOCC1`, for which the growth in assay [1] is 66.7%; in assay [2], 77.4%; in [3] it was 69.9%; in [4] it was 90.9%; in assay [5], -51.6% (active); in assay [6], -18% (active). The growth was 17.6% in assay [7]; 26.9% in assay [8]; 27.9% in assay [9]; -78.6% (active) in assay [10]; 44.4% in assay [11]; -41.3% (active) in [12]. Also, the growth in assay [13] was -83.3% (active); in assay [14], -19.9% (active); in assay [15] it was -3.75% (active); in assay [16] it was 58.6%; in assay [17], -80.5% (active); in [18], -98.2% (active). Also, the growth in assay [19] was 77.9%; in assay [20] it was -84% (active).
Turning to `CC(C)c1sc(NC(=O)c2cc(NC(=O)c3cc(NC(=O)c4nccn4C)cn3C)cn2C)nc1C(=O)NCCCN(C)C`, the growth in assay [1] is 75.3%; in [2] it was 71.2%; in assay [3], 95.6%; in assay [4] it was 80.1%; in [5], 118%; in assay [6], -0.363% (active). Also, the growth is 38.3% in [7]; 106% in assay [8]; 104% in assay [9]; 69.1% in assay [10]; 91.7% in [11]; 30.8% in [12]. Also, the growth was 65% in assay [13]; 85.5% in assay [14]; 76.6% in [15]; 57.9% in [16]; 100% in assay [17]; 76.9% in assay [18]. In addition, the growth in assay [19] is 82.3%; in assay [20], 94.3%.
As to `NS(=O)(=O)c1ccc(NNC(=O)CCC(=O)c2ccccc2)cc1`, the growth is 105% in [1]; 100% in assay [2]; 109% in [3]; 100% in assay [4]; 107% in assay [5]; 93.3% in [6]. Besides, the growth in assay [7] is 89.1%; in assay [8] it was 103%; in assay [9], 98.4%; in [10], 118%; in assay [11], 114%; in assay [12], 71.6%. Also, the growth is 107% in assay [13]; 99.3% in assay [14]; 119% in assay [15]; 95.8% in assay [16]; 99.4% in assay [17]; 103% in [18]. For the same molecule, the growth was 103% in assay [19] and 104% in [20].
`CCN(CC)CCOc1ccc(Nc2ncc3cc(-c4ccc(O)c(C#N)c4)c(=O)n(C)c3n2)cc1`: the growth in assay [1] was 98%; in [2], 49.3%; in assay [3], 96.9%; in [4] it was 91.1%; in assay [5] it was 85.3%; in assay [6], -5.3% (active). Further, the growth in assay [7] is 83.1%; in assay [8], 94.8%; in [9], -51.2% (active); in assay [10] it was 36.2%; in assay [11], 84.6%; in [12], -47.5% (active). For the same molecule, the growth was -95.5% (active) in assay [13]; 11.9% in assay [14]; 22.3% in assay [15]; 77.1% in [16]; 90.8% in assay [17]; 62.2% in assay [18]. Besides, the growth is 101% in assay [19] and 70.4% in assay [20].
`CC1(C)CC[C@]2(C(=O)Nc3ccc(Br)cc3)CC[C@]3(C)C(=CCC4[C@@]5(C)C[C@@H](O)[C@H](O)[C@@](C)(CO)C5CC[C@]43C)C2C1` (stereo not given in full): the growth in assay [1] was 9.43% (active); in [2], -28.6% (active); in assay [3], 54.5%; in assay [4] it was 5.6% (active); in assay [5] it was -42.1% (active); in [6], -53.4% (active). For the same molecule, the growth in [7] is -31.3% (active); in assay [8], 17.2%; in assay [9] it was -28.2% (active); in assay [10], -74.1% (active); in assay [11], 21.5%; in [12], 5.08% (active). The growth in [13] is 33.2%; in assay [14] it was -43.3% (active); in [15], -64.5% (active); in [16], 43.8%; in assay [17], -13.3% (active); in [18] it was -5.36% (active). The growth in assay [19] was 11.1%; in assay [20] it was 31.9%.
With `CCCCSc1nc(NCCc2c[nH]c3ccccc23)c(C#N)c(-c2ccc(F)cc2)n1`, the growth in assay [1] was 82.3%; in assay [2], 72.5%; in assay [3], 86.3%; in assay [4], 68.5%; in [5], 25.7%; in assay [6], 55.7%. For the same molecule, the growth in [7] is 69%; in assay [8], 74.5%; in assay [9] it was 71.8%; in assay [10], 57.8%; in [11], 66.4%; in assay [12], 22.2%. Further, the growth in assay [13] is 90.9%; in assay [14], 52.2%; in assay [15] it was 65.2%; in [16] it was 54.9%; in assay [17], 62.1%; in assay [18], 65.2%. In addition, the growth in [19] is 97.9%; in [20], 65.9%.

Values taken from PubChem BioAssay (NCI).
